The values that follow come from PubChem BioAssay (Tox21).

“And” between values parts separate entries of the source, which are not always exact repeats. Identical values can stand only once. Inconclusive results are not listed. The source holds several records for some structures; these can differ, active in one and inactive in another. The source made the active and inactive calls. Unless noted, calls follow the shape of the dose curve; as a rule, active = well fitted curve in the direction sought with a large enough effect in the repeat runs; inconclusive = weak or mixed curves; inactive = no such curve, though single readings can be large; an effect the other way counts as inactive or inconclusive.

Assay [1] is described as follows: qHTS assay to identify small molecule antagonists of the estrogen related receptor (ERR) signaling pathway from Tox21 library - cell viability counter screen (AID 1224834). Also: nearly all actives have a fitted effect of over 30% in size. Also: potency is read from the fitted curve at half-maximal effect. The gist of the method:
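Cytotoxicity of test substances is gauged in the same ERR cells used for the antagonist screen, after 17.5 h of compound treatment at 37 C, by CellTiter-Fluor fluorescence measured after 30 min.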

Assay [2] has as its target Luciferin 4-monooxygenase (Photinus pyralis) (UniProt P08659). As to the kind of experiment: qHTS assay to identify small molecule inhibitors of firefly luciferase (AID 1224835). Also: nearly all actives have a fitted effect of over 25% in size. Also: potency is read from the fitted curve at half-maximal effect. The method, boiled down: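 Biochemical qHTS: compounds run as interplate titrations against purified firefly enzyme, with D-luciferin and ATP each at its KM concentration. Light output recorded by CCD imaging.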
On the technique in general: In qHTS, concentration-response curves come from the screen itself.

Assay [3] is described as follows: qHTS assay to identify small molecule antagonists of the constitutive androstane receptor (CAR) signaling pathway - cell viability counter screen (AID 1224837). Also: nearly all actives have a fitted effect of over 45% in size. Also: potency is read from the fitted curve at half-maximal effect. The method, boiled down:
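Multiplexed cytotoxicity read-out for the CAR antagonist screen: double-stable HepG2-CYP2B6-hCAR cells co-treated with 50 nM CITCO (final) and compound over 15 concentrations, incubated 23 hr, then assessed by CellTiter-Fluor fluorescence.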

Assay [4] concerns the target Nuclear receptor subfamily 1 group I member 3 (Homo sapiens) (UniProt Q14994). The experiment in a line: qHTS assay to identify small molecule antagonists of the constitutive androstane receptor (CAR) signaling pathway (AID 1224838). Also: nearly all actives have a fitted effect of over 40% in size. Also: potency is read from the fitted curve at half-maximal effect. The gist of the method: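 Compounds were titrated across 15 concentrations onto HepG2 cells double-stably expressing hCAR and a CYP2B6-2.2kb reporter, together with 50 nM CITCO (final). After 24 h at 37 C, luciferase activity was measured by luminescence.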

Assay [5] has the same target. As to the kind of experiment: qHTS assay to identify small molecule agonists of the constitutive androstane receptor (CAR) signaling pathway (AID 1224839). Also: nearly all actives have a fitted effect of over 15% in size. Also: potency is read from the fitted curve at half-maximal effect. The gist of the method:
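Stable hCAR/CYP2B6-2.2kb HepG2 line in DMEM with 10% FBS; compounds (15 concentrations) and 0.75 uM PK11195 final, 24 h at 37 C/5% CO2, then ONE-Glo luminescence after 30 min.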

The nature of assay [6]: qHTS assay to identify small molecule antagonists of the estrogen related receptor signaling pathway with the pleiotropic PPARgamma coactivator (PGC) from Tox21 10K library - cell viability counter screen (AID 1224840; active = well fitted cell-killing curve with a large enough effect in the repeat runs, not every such curve was filed as active; also: nearly all actives have a fitted effect of over 40% in size; also: potency is read from the fitted curve at half-maximal effect). The gist of the method: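 Step one, plate 2,000 PGC/ERR cells per well; step two, incubate 6 h at 37 C/5% CO2; step three, pin-transfer compounds; step four, incubate 17.5 h; step five, add CellTiter-Fluor and read fluorescence after 30 min.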

A short description of assay [7]: qHTS assay to identify small molecule antagonists of the estrogen related receptor signaling pathway with the pleiotropic PPARgamma coactivator (PGC) from Tox21 10K library (AID 1224841; call rule not given here; also: actives are mostly falling curves and most rising ones were filed inactive; nearly all actives have a fitted effect of over 50% in size; also: potency is read from the fitted curve at half-maximal effect). The gist of the method: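 Antagonism in this quantitative HTS is taken from loss of luciferase signal in PGC/ERR cells. Cells (2,000/well) are treated with compounds in DMSO after a 6 h settling period and read by One-Glo luminescence after 18 h.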

The nature of assay [8]: qHTS assay to identify small molecule agonists of the estrogen related receptor signaling pathway with the pleiotropic PPARgamma coactivator (PGC) from Tox21 10K library (AID 1224842). Also: nearly all actives have a fitted effect of over 15% in size. Also: potency is read from the fitted curve at half-maximal effect. The gist of the method:
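PGC/ERR reporter cell line, 2,000 cells per well, incubated 6 h at 37 C before 23 nL compound in DMSO was added. After 18 h at 37 C, One-Glo luminescence read following 30 min at room temperature.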

The nature of assay [9]: qHTS assay to identify small molecule agonists of the constitutive androstane receptor (CAR) signaling pathway - cell viability counter screen (AID 1224836). Also: series mostly up to about 92 µM; nearly all actives have a fitted effect of over 45% in size. The method, boiled down: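 Fluorescence from CellTiter-Fluor indicates live cells after 23 h exposure. The human hepatoma line expresses hCAR and a CYP2B6-2.2kb reporter. Incubation medium contains 0.75 uM PK11195 (final).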

Nuclear receptor subfamily 1 group I member 3 (Homo sapiens), sequence (Q14994 whole entry, looked up): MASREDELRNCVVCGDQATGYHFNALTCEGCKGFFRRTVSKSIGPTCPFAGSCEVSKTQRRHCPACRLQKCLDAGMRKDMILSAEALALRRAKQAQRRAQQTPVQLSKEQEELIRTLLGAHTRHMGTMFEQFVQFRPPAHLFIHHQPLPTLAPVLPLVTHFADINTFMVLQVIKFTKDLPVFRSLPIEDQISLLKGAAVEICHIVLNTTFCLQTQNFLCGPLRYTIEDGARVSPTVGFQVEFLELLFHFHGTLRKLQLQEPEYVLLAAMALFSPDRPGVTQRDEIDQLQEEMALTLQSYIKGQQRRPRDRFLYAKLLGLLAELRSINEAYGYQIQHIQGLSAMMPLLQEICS
Luciferin 4-monooxygenase (Photinus pyralis), sequence (P08659 whole entry, looked up): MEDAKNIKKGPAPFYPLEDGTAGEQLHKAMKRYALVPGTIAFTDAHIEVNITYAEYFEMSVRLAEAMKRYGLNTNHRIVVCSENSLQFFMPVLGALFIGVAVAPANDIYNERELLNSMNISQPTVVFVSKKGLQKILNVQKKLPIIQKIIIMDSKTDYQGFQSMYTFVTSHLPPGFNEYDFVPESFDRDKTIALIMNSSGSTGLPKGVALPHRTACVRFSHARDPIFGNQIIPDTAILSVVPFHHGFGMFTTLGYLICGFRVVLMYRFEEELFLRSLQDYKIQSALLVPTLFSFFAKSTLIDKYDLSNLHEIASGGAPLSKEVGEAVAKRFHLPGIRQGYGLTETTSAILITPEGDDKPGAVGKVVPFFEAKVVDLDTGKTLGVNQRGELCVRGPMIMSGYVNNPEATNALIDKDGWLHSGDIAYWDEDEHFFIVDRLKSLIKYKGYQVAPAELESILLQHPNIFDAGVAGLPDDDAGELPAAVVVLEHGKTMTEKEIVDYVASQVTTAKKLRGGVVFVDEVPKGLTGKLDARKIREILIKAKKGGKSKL

As for `CC(O)CCO` (stereo unspecified), the Potency entry in assay [1], in assay [2], in [3], in assay [4], in assay [5] and in [6] was “inactive” throughout.

Take `Cc1cc(Cl)ccc1OCCCC(=O)O`: the Potency result in assay [1], in assay [3], in assay [4], in assay [5] and in assay [6] was “inactive” each time. Besides, the Potency in assay [2] is 73.8 µM (active).

On to `CCOC(=S)S`, for which the Potency entry in assay [1], in assay [5], in assay [7] and in assay [8] was “inactive” each time. The Potency in [3] was 32.6 µM (active); in [4] it was 24.3 µM (active) and 36.6 µM (active).

`O=C(Nc1ccc(Br)cc1)c1cc(Br)cc(Br)c1O`: the Potency result was “inactive and 19.3 µM (active) and 10.6 µM (active)” in [1]; 3.98 µM (active) and 5.03 µM (active) and 6.92 µM (active) in assay [2]; “inactive and 21.1 µM (active)” in assay [6]; 13.6 µM (active) and 13.7 µM (active) and inactive in assay [7]. For the same compound, the Potency result in assay [8] was “inactive”.

For `C1=Cc2cccc3cccc1c23`, the Potency result in assay [1], in assay [2], in assay [3], in assay [4], in [6] and in assay [8] was “inactive” each time. The Potency in assay [7] was 190 nM (active) and inactive.

Turning to `CC(C)(OOC(C)(C)c1ccccc1)c1ccccc1`, the Potency entry in assay [1], in assay [2], in assay [3], in assay [4], in assay [6] and in assay [7] was “inactive” in each case. The Potency entry in assay [8] was “inactive”. Moreover, in assay [5], the Potency was 24 µM (active) and 8.63 µM (active).

With `CN(C)c1ccc(C(=O)c2ccc(N(C)C)cc2)cc1`, the Potency result in [1] was “inactive and 9.69 µM (active)”; in assay [2] it was 35.2 µM (active) and 10 µM (active); in assay [5] it was 1.93 µM (active). The Potency entry in assay [3], in assay [4] and in assay [6] was “inactive” in each case.

As to `CC(C)N(C(=O)SCC(Cl)=C(Cl)Cl)C(C)C`, the Potency entry in assay [1], in [2], in assay [3], in [4], in assay [5] and in assay [6] was “inactive” throughout.

Take `Nn1cnnc1`: the Potency entry in assay [1], in assay [2], in assay [3], in assay [4], in assay [5] and in assay [6] was “inactive” throughout.

Take `Cc1ccc2c(c1N)C(=O)c1ccccc1C2=O`: the Potency in assay [1] is 30.3 µM (active); in [2], 3.95 µM (active) and 5.64 µM (active); in assay [5] it was 4.28 µM (active) and 7.7 µM (active); in [8] it was 19.1 µM (active) and 9.69 µM (active). Further, the Potency result in assay [4], in [6] and in assay [7] was “inactive” in each case.

With `O=S(=O)(Oc1ccc(Cl)cc1)c1ccc(Cl)cc1`, the Potency entry in [1], in assay [2], in [3], in assay [4], in [6] and in [7] was “inactive” throughout. The Potency entry in assay [8] was “inactive”. Further, the Potency in assay [5] is 69.5 µM (active) and 48.6 µM (active).

On to `COc1ccc(C=O)cc1`, for which the Potency result in assay [2], in [9], in [3], in assay [4], in assay [5] and in assay [6] was “inactive” throughout.

`O=C1C=CC(=O)C=C1`: the Potency in assay [2] is 31.9 µM (active) and 22.4 µM (active). The Potency result in assay [9], in assay [3], in assay [4], in assay [5] and in assay [6] was “inactive” each time.

Consider `CN(C)C(=O)Nc1ccc(Cl)cc1`, for which the Potency result in [1], in [2], in [3], in assay [4], in assay [5] and in [6] was “inactive” each time.

As for `O=[N+]([O-])c1ccc(O)c([N+](=O)[O-])c1`, the Potency in [1] is 27.4 µM (active) and 27.3 µM (active); in [3], 30.8 µM (active); in assay [6], 30.8 µM (active) and 27.3 µM (active); in assay [7] it was 30.8 µM (active) and 21.7 µM (active). Further, the Potency result in [2], in assay [4], in assay [5] and in [8] was “inactive” each time.

As to `CCCCCCCCOC(=O)c1ccccc1C(=O)OCCCCCCCC`, the Potency entry in assay [1], in assay [2], in [3], in assay [4] and in assay [6] was “inactive” in each case. In addition, the Potency result in assay [5] was “inactive and 17.2 µM (active)”.

Regarding `Nc1ccc(Cl)cc1N`, the Potency entry in assay [1], in assay [6] and in assay [7] was “inactive” throughout. The Potency is 13.1 µM (active) and 7.1 µM (active) in assay [2]; 6.86 µM (active) in assay [3]; 217 nM (active) in [4]; 8.98 µM (active) and 386 nM (active) in assay [8].

Consider `C#C[C@]1(O)CC[C@H]2[C@@H]3CCC4=CC(=O)CC[C@]4(C)[C@H]3CC[C@@]21C`, for which the Potency entry in assay [2], in [9], in assay [3], in assay [4], in assay [5] and in assay [6] was “inactive” throughout.

For `OCC(O)CO`, the Potency entry in assay [1], in [2], in assay [3], in assay [6], in assay [7] and in assay [8] was “inactive” each time.

As to `O=c1oc2ccccc2c(O)c1C(CC(O)c1ccc(-c2ccc(Br)cc2)cc1)c1ccccc1` (stereo unspecified), the Potency result in assay [1], in assay [2], in [3], in [4], in assay [5] and in assay [6] was “inactive” each time.

For `Cc1ccc(N)c(N)c1`, the Potency was 15.9 µM (active) and 2.52 µM (active) in assay [2]; 27.4 µM (active) and 24.3 µM (active) in assay [5]. Also, the Potency entry in [9], in [3], in assay [4] and in [6] was “inactive” each time.

For `CCCCCCOC(=O)c1ccccc1C(=O)OCCCCCC`, the Potency entry in [2], in assay [9], in [3], in assay [4] and in assay [6] was “inactive” in each case. In assay [5], the Potency is 27.9 µM (active) and 30.6 µM (active).

For `N#CC(Br)Br`, the Potency result in assay [2], in assay [9], in assay [3], in assay [4], in assay [5] and in assay [6] was “inactive” throughout.

As for `Oc1c(Cl)c(Cl)c(Cl)c(Cl)c1Cl`, the Potency in assay [2] is 34.9 µM (active) and inactive; in assay [5], 21.2 µM (active) and 15.4 µM (active). For the same compound, the Potency result in assay [9], in [3], in assay [4] and in [6] was “inactive” throughout.

For the compound `ClC1C(Cl)C(Cl)C(Cl)C(Cl)C1Cl` (stereo unspecified), the Potency entry in assay [2], in assay [9], in assay [3], in [6] and in assay [8] was “inactive” in each case. In addition, the Potency result in [7] was “inactive and 68.6 µM (active)”.

`NNC(=S)NN`: the Potency entry in assay [2], in [9], in [3] and in [8] was “inactive” in each case. The Potency in assay [7] was 62.8 µM (active) and 61.1 µM (active).

For `COP(=O)(OC)OC`, the Potency result in assay [2], in assay [9], in assay [3], in [5], in assay [6] and in [7] was “inactive” in each case. Also, the Potency result in [8] is “inactive”. In addition, the Potency in assay [4] was 30.9 µM (active) and inactive.

Consider `N[C@@H](Cc1ccc(N(CCCl)CCCl)cc1)C(=O)O`, for which the Potency entry in assay [3] and in assay [6] was “inactive” in each case.

Turning to `CCCCC(CC)COC(=O)Cl` (stereo unspecified), the Potency result in assay [2], in assay [9], in assay [3], in assay [4], in [5] and in [6] was “inactive” in each case. The Potency entry in assay [7] and in assay [8] was “inactive” in each case.
